# Measured values from the supplement of paper PMC11628255, “Interference of metal ions on the bioluminescent signal of firefly, Renilla, and NanoLuc luciferases in high-throughput screening assays” (Frontiers in Chemistry, 2024).
# ± gives the standard deviation of the averaged measurements.
# Tested on: firefly luciferase (FLuc)
# Assay: residual bioluminescent signal relative to negative control without GSH; higher = less interference (more residual luciferase signal)
# Details: screening conditions buffer
# Protocol: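 Selected metal salts at 3-4 concentrations tested on purified FLuc, NLuc or RLuc in screening buffer with 0, 0.2 or 2 mM glutathione added; 10 min enzyme pre-incubation at RT, luminescence 10 min after substrate. Signal normalised to negative control without GSH (% N_VALUE); triplicate wells.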
# [1] = metal salt concentration 1 mM, glutathione 0 mM
# [2] = metal salt concentration 1 mM, glutathione 0.2 mM
# [3] = metal salt concentration 1 mM, glutathione 2 mM
compound,measurement,setting,value
O=[N+]([O-])[O-].[Ag+] [silver nitrate],residual bioluminescent signal,"metal salt concentration 0.0001 mM, glutathione 0 mM",58.4 ± 11%
same,residual bioluminescent signal,"metal salt concentration 0.0001 mM, glutathione 0.2 mM",63.3 ± 6%
same,residual bioluminescent signal,"metal salt concentration 0.0001 mM, glutathione 2 mM",0.242 ± 0.17%
same,residual bioluminescent signal,"metal salt concentration 0.000243 mM, glutathione 0 mM",1.26 ± 0.36%
same,residual bioluminescent signal,"metal salt concentration 0.000243 mM, glutathione 0.2 mM",64.7 ± 3.9%
same,residual bioluminescent signal,"metal salt concentration 0.000243 mM, glutathione 2 mM",0.483 ± 0.34%
same,residual bioluminescent signal,"metal salt concentration 0.0005 mM, glutathione 0 mM",0.58 ± 0.43%
same,residual bioluminescent signal,"metal salt concentration 0.0005 mM, glutathione 0.2 mM",61.9 ± 10%
same,residual bioluminescent signal,"metal salt concentration 0.0005 mM, glutathione 2 mM",0.58 ± 0.29%
same,residual bioluminescent signal,[1],0.435 ± 0.38%
same,residual bioluminescent signal,[2],0.918 ± 0.47%
same,residual bioluminescent signal,[3],0.531 ± 0.3%
O=[N+]([O-])[O-].O=[N+]([O-])[O-].[Cu+2] [copper(II) nitrate],residual bioluminescent signal,"metal salt concentration 0.05 mM, glutathione 0 mM",84.5 ± 15%
same,residual bioluminescent signal,"metal salt concentration 0.05 mM, glutathione 0.2 mM",54.9 ± 3.8%
same,residual bioluminescent signal,"metal salt concentration 0.05 mM, glutathione 2 mM",0.483 ± 0.17%
same,residual bioluminescent signal,"metal salt concentration 0.125 mM, glutathione 0 mM",86.3 ± 9.3%
same,residual bioluminescent signal,"metal salt concentration 0.125 mM, glutathione 0.2 mM",19.4 ± 1.1%
same,residual bioluminescent signal,"metal salt concentration 0.125 mM, glutathione 2 mM",0.531 ± 0.34%
same,residual bioluminescent signal,"metal salt concentration 0.2 mM, glutathione 0 mM",65.3 ± 11%
same,residual bioluminescent signal,"metal salt concentration 0.2 mM, glutathione 0.2 mM",5.12 ± 2%
same,residual bioluminescent signal,"metal salt concentration 0.2 mM, glutathione 2 mM",0.628 ± 0.44%
same,residual bioluminescent signal,[1],0.628 ± 0.47%
same,residual bioluminescent signal,[2],0.338 ± 0.17%
same,residual bioluminescent signal,[3],0.435 ± 0.25%
O=[N+]([O-])[O-].O=[N+]([O-])[O-].[Zn+2] [zinc nitrate],residual bioluminescent signal,"metal salt concentration 0.5 mM, glutathione 0 mM",100 ± 3.4%
same,residual bioluminescent signal,"metal salt concentration 0.5 mM, glutathione 0.2 mM",29.7 ± 6%
same,residual bioluminescent signal,"metal salt concentration 0.5 mM, glutathione 2 mM",0.435 ± 0.25%
same,residual bioluminescent signal,[1],1.06 ± 0.55%
same,residual bioluminescent signal,[2],0.918 ± 0.74%
same,residual bioluminescent signal,[3],0.387 ± 0.17%
same,residual bioluminescent signal,"metal salt concentration 1.20 mM, glutathione 0 mM",0.387 ± 0.17%
same,residual bioluminescent signal,"metal salt concentration 1.20 mM, glutathione 0.2 mM",0.676 ± 0.36%
same,residual bioluminescent signal,"metal salt concentration 1.20 mM, glutathione 2 mM",0.676 ± 0.36%
same,residual bioluminescent signal,"metal salt concentration 2.5 mM, glutathione 0 mM",0.58 ± 0.29%
same,residual bioluminescent signal,"metal salt concentration 2.5 mM, glutathione 0.2 mM",0.87 ± 0.43%
same,residual bioluminescent signal,"metal salt concentration 2.5 mM, glutathione 2 mM",0.338 ± 0.34%
